Reference: PubChem BioAssay AID1347416 (National Center for Advancing Translational Sciences (NCATS), 2020)
“And” between values parts separate entries of the source, which are not always exact repeats. Identical values can stand only once. The whole screen tested about 4,100 compounds, of which about 1,600 (39%) were called active. Not shown: some 25% with an inconclusive outcome. Calls follow the shape of the dose curve; as a rule, active = well fitted inhibition curve with a large enough effect; inconclusive = small, poorly fitted or top-dose-only effect; inactive = no such curve, though single readings can be large or run the other way. The list shows a part of the results.

test: qHTS Validation assay for Inhibitors of Plasmodium falciparum Dd2 growth in vitro; also: nearly all actives have a fitted effect of over 70% in size; conditions: P. falciparum Dd2 in RBCs, SYBR Green growth, 72 h; series mostly up to 28.7 µM
Text: Malaria, a parasitic disease spread to humans through the bite of a Plasmodium infected Anopheles mosquito, continues to be a global health burden affecting millions of people, with an estimated 228 million cases and 405,000 deaths in 2018. Concerns about safety and limitations of current antimalarial treatments strongly emphasize the need to develop new therapeutic options. The scarce number of chemotypes and validated drug targets with efficacy against the liver stage, have hindered development of new antimalarials. To address this, a chemoprophylactic drug discovery effort was conducted through a combined phenotypic high-throughput asexual blood stage and liver stage screen, providing a robust foundation to identify liver-stage active lead chemotypes. Compounds were initially screened against Plasmodium falciparum Dd2 strain parasites using a in vitro SYBRGreen-1 based 72 hr proliferation assay to identify novel chemotypes to advance to liver stage assays. NIH/NCATS Early Translation Branch Assay Submitter (PI): Anton Simeonov Ph.D.
[…] Assay Protocol: PROTOCOL TABLE (as described by Inglese et al., 2007) SEQUENCE No. (e.g., 1, 2, 3, etc.); PARAMETER (e.g., Cells, Incubation, Reagent, etc.); VALUE; DESCRIPTION SEQUENCE, Parameter, Description 1; Reagent; 3 uL complete malaria growth medium, 1536 TC treated Black clear bottom plate 2; Controls; 23 nL positive control artesunate (300 nM final) to column 1; Neutral control DMSO to columns 2-4 3; Compound; 23 nL of compounds in dose response concentration (29 uM to 0.5 nM final) 4; Reagent; 5 uL malaria infected red blood cells (2.5% hematocrit final, 0.3% parasitemia 5; Time; 72 hours at 37C (5% O2, 5% CO2, 90% N2; 95% Rh) 6; Reagent; 2 uL lysis buffer/SYBRGreen-1, 25 sec shake immediately following dispense 7; Time; ~16 hours at 37C (5% O2, 5% CO2, 90% N2; 95% Rh) 8; Detector; EnVision (PerkinElmer) bottom read at 485/14nm excitation and 535/25 nm emission NOTES (numbers refer to sequence above): 1; Complete Malaria Growth Media: 1X RPMI-1640 w/L-glutamine, 5.5g/L Albumax II, 367 uM Hypoxanthine, 25 mM HEPES, 0.25% Sodium Bicarbonate, 35 uM Gentamicin sulfate 2; Controls were added using the Kalypsis Pintool (Wako USA) equipped with 1536 pinhead 3; Compounds were added in a 7-point, titration with a high final concentration of 29 uM by Pintool from seven inter-plate titrations of library plates and two DMSO control plates at the beginning and end (see Yasgar et al., 2008). 4; Red blood cells infected with Plasmodium falciparum Dd2 parasites were used. 6; Lysis buffer: 20 mM Tris-HCl, 10 mM EDTA, 0.16% Saponin, 1.6% Triton-X, 10X SYBR Green. REFERENCE: Inglese J, Shamu CE, Guy RK. 2007. Reporting data from high-throughput screening of small-molecule libraries. Nat Chem Biol. doi:10.1038/nchembio0807-438 Yasgar A, Shinn P, Jadhav A, Auld D, Michael S, Zheng W, Austin CP, Inglese J, Simeonov A. 2008. Compound Management for Quantitative High-Throughput Screening. J Lab Autom 13:79-89. doi:10.1016/j.jala.2007.12.004
Potency is read from the fitted curve at half-maximal effect.

SMILES	Potency
CCC(CC)c1cc([C@H]2CN3CC[C@H]2C[C@@H]3CNS(=O)(=O)c2ccccc2C#N)nc(-c2ccncc2)n1	1.5 µM (active)
Cc1nc(-c2ccco2)cc([C@H]2CN3CC[C@H]2C[C@@H]3CNCc2ccccc2)n1	4.33 µM (active)
C#C[C@H]1CN2CC[C@H]1C[C@@H]2CNCc1cccc(Cl)c1	4.85 µM (active)
COC(=O)C1=C(c2ccc(OC)c(OC)c2)C[C@@H]2CC[C@H]1N2C(=O)NCc1cccc2ccccc12	3.35 µM (active)
CC(C)[C@@]1(NC(=O)[C@@H]2C[C@@H]3c4cccc5[nH]cc(c45)C[C@H]3N(C)C2)O[C@@]2(O)[C@@H]3CCCN3C(=O)[C@H](Cc3ccccc3)N2C1=O	2.37 µM (active)
CCOC(=O)C1(c2ccccc2)CCN(CCC(C#N)(c2ccccc2)c2ccccc2)CC1	5.31 µM (active)
CN1Cc2ccccc2-n2ccnc2C12CCN(C(=O)c1cccc(C(F)(F)F)c1)CC2	inactive
Cc1ccc(C(=O)N2[C@H]3CC[C@@H]2c2cnc(-c4ccccc4)nc2C3)cn1	inactive
Cc1nc2c(=O)n(C)c(=O)nc-2n(C)n1	0.422 µM (active)
COc1ccc(-c2cc([C@H]3CN4CC[C@H]3C[C@@H]4CNC(=O)NC3CCCCC3)n(C)n2)cc1	1.88 µM (active)
Cn1nc(C2CCCCC2)cc1[C@H]1CN2CC[C@H]1C[C@@H]2CNC(=O)c1cccs1	13.7 µM (active)
COc1ccccc1N1CCN(Cc2cc(C)c(C)cc2O)CC1	0.376 µM (active)
CCC(CC)c1cc([C@H]2CN3CC[C@H]2C[C@@H]3COC(=O)Nc2ccc(C(C)(C)C)cc2)nc(-c2ccncc2)n1	2.11 µM (active)
N#Cc1nn(-c2c(Cl)cc(C(F)(F)F)cc2Cl)c(N)c1S(=O)C(F)(F)F (configuration not stated)	9.44 µM (active)
CCOc1c(Cl)cc(CNC(C)C(O)c2ccccc2)cc1OC (configuration not stated)	6.68 µM (active)
CC(C)N1CC=C(c2c[nH]c3ccccc23)CC1	10.6 µM (active)
COc1cc2c(cc1Oc1ccccc1)NC(=O)C21CCN(c2cnccn2)CC1	2.17 µM (active)
COc1ccc(NC(=O)OC[C@H]2C[C@@H]3CCN2C[C@@H]3c2cc(C3CCCC3)nc(-c3ccncc3)n2)cc1	4.22 µM (active)
COC(=O)C(C)Oc1cc(C)cc2oc(=O)c3c(c12)CCC3 (configuration not stated)	inactive
Oc1ccc(C2NCc3ccccc3-n3cccc32)cc1Cl (configuration not stated)	1.19 µM (active) and 1.5 µM (active)
Oc1c(Br)cc(Br)cc1CN1CCN(Cc2ccccc2)CC1	1.06 µM (active)
CC(C)CCNC(=O)c1cc(C(=O)c2cc(F)ccc2O)cn(CCC(C)C)c1=O	2.11 µM (active)
CCOc1ccc(CN2C(=O)c3ccccc3Sc3ccc(C(=O)N4CCC5(CC4)OCCO5)cc32)cc1	4.22 µM (active)
CN(C)CC1CSCCC1(O)c1ccccc1Cl (configuration not stated)	5.96 µM (active)
CC(C(=O)c1c[nH]c2ccccc12)N1CCN(C(=O)c2ccco2)CC1 (configuration not stated)	5.96 µM (active)
CCC(CC)c1cc([C@H]2CN3CC[C@H]2C[C@@H]3CNC(=O)c2ccccc2)nc(-c2ccncc2)n1	10.6 µM (active)

SMILES	Potency
COc1cc2c(cc1Oc1cccc(N(C)C)c1)NC(=O)C21CCN(c2cnccn2)CC1	1.5 µM (active)
FC(F)(F)CN1C2CCC1CN(c1nnc(Cl)c3ccccc13)C2	2.11 µM (active)
COc1ccc(CC(=O)N2Cc3ccccc3CC3(CCCN3C)C2)cc1 (configuration not stated)	9.44 µM (active)
C[n+]1c2ccccc2nc2ccc(NCCO)cc21	1.19 µM (active)
COc1ccc(-c2cc([C@H]3CN4CC[C@H]3C[C@@H]4CNS(=O)(=O)c3ccc(Cl)cc3)n(C)n2)cc1OC	2.99 µM (active)
Cc1ccc(O)c(CN2CCN(c3ccccc3)CC2)c1	2.99 µM (active)
CC(C)(C)c1ccc(O)c(CN2CCN(c3ccccc3)CC2)c1	1.5 µM (active)
Cn1cc(C(=O)N2[C@H]3CC[C@@H]2c2cnc(-c4ccccc4)nc2C3)cn1	inactive
O=C(NC1CN2CCC1CC2)c1ccc(-c2ccc([N+](=O)[O-])cc2)o1 (configuration not stated)	inactive
C#C[C@H]1CN2CC[C@H]1C[C@@H]2CNCc1ccc(F)c(F)c1	13.7 µM (active)
O=C(Nc1ccc2n(c1=O)C[C@H]1C[C@@H]2CN(Cc2ccc(F)cc2)C1)c1cccs1	15.3 µM (active)
Cc1ccc(CN2C3CCCC2CC(NC(=O)Nc2cccc(F)c2)C3)cc1 (configuration not stated)	10.6 µM (active)
COc1ccc(OC)c(S(=O)(=O)NC[C@H]2C[C@@H]3CCN2C[C@@H]3c2cc(-c3ccc(F)cc3)nn2C)c1	6.68 µM (active)
CCCCCSc1cc(O)c(C(CNC)C(C)C)cc1OC (configuration not stated)	0.168 µM (active)
Oc1cc2c(cc1CN1CCN(c3ccccc3)CC1)CCC2	3.35 µM (active)
COc1ccc(CN2CCCC(C(=O)c3ccc(Cl)cc3)C2)c(O)c1 (configuration not stated)	0.531 µM (active)
Oc1ccc(Br)cc1CN1CCN(c2ccccc2)CC1	2.11 µM (active)
CCN1CC=C(c2c[nH]c3ccccc23)CC1	4.22 µM (active)
COc1cc(C2NCc3ccccc3-n3cccc32)ccc1O (configuration not stated)	2.66 µM (active)
Cc1c2ccncc2c(C)c2c1[nH]c1ccccc12	3.35 µM (active)
COc1cc2c(cc1OCc1ccccc1)NC(=O)C21CCN(c2ccccn2)CC1	15.3 µM (active)
Oc1c(Cl)cc(Cl)cc1CN1CCN(Cc2ccccc2)CC1	0.668 µM (active)
O=C1NC2(CCCN(Cc3ccccn3)C2)COc2ccccc21 (configuration not stated)	4.85 µM (active)
CCN(CC)C1=NC(=[N+](CC)CC)c2ccccc21	5.31 µM (active)
CC(C)(C)CN1CCC2(COc3ccncc3S(=O)(=O)N2)C1 (configuration not stated)	inactive
Clc1ccc(C(Cn2ccnc2)OCc2csc3c(Cl)cccc23)c(Cl)c1 (configuration not stated)	2.37 µM (active)
